In the library only some 4.2% were active in any assay of this set; here they are far more common.
D1 antag: Antagonist of Human D 1 Dopamine Receptor: qHTS; hit rate 3.2% among 360,000; HEK293 TREx D1 cells, calcium flux, dopamine EC80; hits give low values; AID 504652, 2011; activity change, negative = inhibition, % at 10 µM; in the data active = activity change below about -30%; note: % is set by controls: 0 for no effect and ±100 for the full control effect
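Calcium flux readout: force-coupled, inducible Hek293 Trex D1 line, cells induced overnight at 30 C with tetracycline, dye-loaded 30–90 min at RT. Antagonism scored against EC80 dopamine challenge given 180 s after compound.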
D1 potentiator: Potentiators of Human D1 Dopamine Receptor: qHTS; D(1A) dopamine receptor (Homo sapiens), P21728; HEK293 TREx D1 cells, calcium flux, dopamine EC20 potentiation; potentiation, % at 10 µM; hit rate 0.036% among 360,000; AID 504651, 2011; in the data active = potentiation above about 30%; note: 0% is about no effect
TRPV1 potentiator: HTS Assay for Compounds that Act as Potentiators of the Vanilloid Receptor 1. TRPV1-expressing cells, Fluo-8 calcium influx, capsaicin EC20 potentiation. Transient receptor potential cation channel subfamily V member 1 (Homo sapiens), Q8NER1. hit rate 0.02% among 320,000. AID 540277, 2011. potentiation, % at 8.33 µM; in the data active = potentiation above about 80%; inconclusive = between about 30% and that limit; note: 0% is about no effect
Target sequence (Q8NER1 whole entry, looked up): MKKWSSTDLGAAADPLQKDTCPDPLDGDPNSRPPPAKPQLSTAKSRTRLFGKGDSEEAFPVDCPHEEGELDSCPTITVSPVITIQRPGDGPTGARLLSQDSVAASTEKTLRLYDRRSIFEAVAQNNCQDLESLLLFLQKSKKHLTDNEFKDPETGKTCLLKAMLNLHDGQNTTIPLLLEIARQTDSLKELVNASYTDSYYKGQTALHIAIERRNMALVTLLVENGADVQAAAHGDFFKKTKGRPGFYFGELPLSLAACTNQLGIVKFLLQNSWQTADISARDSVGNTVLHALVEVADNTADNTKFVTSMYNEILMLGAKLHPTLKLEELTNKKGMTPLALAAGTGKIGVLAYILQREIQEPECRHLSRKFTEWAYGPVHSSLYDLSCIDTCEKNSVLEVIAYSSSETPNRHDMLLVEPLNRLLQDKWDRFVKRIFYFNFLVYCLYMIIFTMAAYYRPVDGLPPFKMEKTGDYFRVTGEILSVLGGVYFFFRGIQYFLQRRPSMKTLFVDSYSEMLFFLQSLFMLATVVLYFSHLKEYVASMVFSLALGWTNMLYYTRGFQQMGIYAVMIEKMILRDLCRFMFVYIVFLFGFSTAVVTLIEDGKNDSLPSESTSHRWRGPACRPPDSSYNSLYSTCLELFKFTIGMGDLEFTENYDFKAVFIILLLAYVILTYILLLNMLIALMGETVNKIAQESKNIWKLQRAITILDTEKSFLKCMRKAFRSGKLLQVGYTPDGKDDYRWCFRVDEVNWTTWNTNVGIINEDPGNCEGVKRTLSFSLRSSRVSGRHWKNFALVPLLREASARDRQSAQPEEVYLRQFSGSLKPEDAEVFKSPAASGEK
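Cells expressing TRPV1 were dye-loaded with Fluo-8 and read kinetically: 10 s baseline, 3 min after compound (agonist portion), then 2 min after EC20 capsaicin (allosteric enhancer portion). Calcium-bound dye fluorescence at 480/520 nm.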
TRPV1 ag: HTS Assay for Compounds that Act as Agonists of the Vanilloid Receptor 1 | TRPV1-expressing cells, Fluo-8 calcium influx, agonist mode | activation, % at 8.33 µM | hit rate 0.19% among 320,000 | AID 540275, 2011; in the data active = activation above about 80%; inconclusive = between about 30% and that limit; note: 0% is about no effect
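TRPV1-expressing cells were cultured overnight at 35.5C and loaded with Fluo-8 calcium dye for 40 to 90 min at room temperature. After a 10 s baseline, compound was added and calcium influx was read kinetically for 3 min (ex 480/em 520 nm).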
D1 ag: Allosteric Agonists of the Human D1 Dopamine Receptor: qHTS; D(1A) dopamine receptor (Homo sapiens), P21728; activation, % at 2 µM; hit rate 1% among 360,000; HEK293 T-REx D1 cells, calcium flux, agonist mode; in the data active = activation above about 30%; note: 0% is about no effect
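Agonism was scored from calcium flux recorded over 180 s (1 read/s) after pintool compound addition, following a 10-cycle baseline. Cells were inducible force-coupled HEK293 TREx D1, plated overnight at 30 C and loaded with no-wash calcium dye.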
* = called active by the depositor; ? = inconclusive; nt = no result shown; ! = not confirmed by another sample.

SMILES	D1 antag	D1 potentiator	TRPV1 potentiator	TRPV1 ag	D1 ag
CCc1nn(CC(=O)NC(C)CC)c(=O)c2cc3c(OC)cccc3n12 (stereo unspecified)	4	-2	nt	nt	0
Cc1ccc(OCC(=O)Nc2ccncc2)cc1	-7	-1	-6	?	4
CCc1ccc(NC(=O)CSc2nc(-c3cccc(OC)c3)nc3c2Cc2c(CO)cnc(C)c2O3)cc1	-7	-4	nt	nt	1
CCS(=O)(=O)c1c(Nc2cc(C)ccc2C)sc(C(=O)c2ccccc2)c1N	38	5	nt	nt	41*
CCC(CC)NCc1ccc2c(c1)c1ccccc1n2CC	12	2	-7	-1	60*
Cc1cc(=O)oc2cc(OCc3ccc(C(=O)N4CCN(c5ccc([N+](=O)[O-])cc5)CC4)cc3)ccc12	-16	-4	-5	-1	3
Cc1ccc(CN(C)C(=O)c2ccc(S(=O)(=O)N(C)c3ccccc3)cc2)o1	-26	-4	-13	22	5
Cn1cc(CCNC(=O)C2CCC(=O)N(CCc3ccc(Cl)cc3)C2)cn1 (stereo unspecified)	-52*	-18	14	-2	0
Cc1oc2ccc(O)c(CN3CCN(Cc4ccccc4)CC3)c2c1C(=O)Nc1ccccc1	13	1	nt	nt	0
O=C(O)c1ccccc1-c1ccc(/C=C2\SC(=O)N(c3ccccc3)C2=O)o1	-7	3	-3	3	4
Cc1ccc(NC(=O)C2CCN(S(=O)(=O)c3ccc(N4CCCC4=O)cc3)CC2)cc1Cl	-71*	-10	-4	0	12
Cc1ccc(C)c(OC(=O)c2cccc(S(=O)(=O)N3CCN(C)CC3)c2)c1	0	10	6	18	3
CCCS(=O)(=O)Nc1c(C(=O)OC)[nH]c2ccccc12	-18	-4	-5	-2	5
COC(=O)c1sc(NC(=S)NC(=O)c2ccccc2C)nc1C	4	-3	-11	7	92*
Cc1ccc(S(=O)(=O)NCC(=O)N(CC(=O)NCc2ccco2)Cc2ccco2)cc1	-6	-5	-2	-2	1
O=C(NCCc1ccccc1)C1CCN(Cc2cc3ccccc3n2Cc2cccc(Cl)c2)CC1	-12	-3	nt	nt	2
O=C(OCCN1CCN(C2=NS(=O)(=O)c3ccccc32)CC1)c1ccccc1F	-32*	-1	2	1	2
CC(C)(C)c1csc(NNC(=O)c2ccc(Br)cc2)n1	-10	0	-20	80*	3
O=C(Cc1cccs1)Nc1nc(-c2ccc(F)c(F)c2)cs1	-8	-5	-11	?	2
CCOc1ccc(S(=O)(=O)N2CCN(Cc3ccccc3)CC2)cc1	-39*	1	6	-8	5
Cc1ccc(-c2noc(Cn3nc(C(=O)O)c4ccccc4c3=O)n2)cc1	-3	0	3	-1	0
Cc1cc(C)cc(Nc2cc(-c3ccccc3)nc(C)n2)c1	25	8	nt	nt	19
Cc1ccc2cc3cc(C(=O)N(C)c4ccccc4C)oc3nc2c1	-8	3	nt	nt	2
Cc1ccc(OCc2nc(-c3ccc(C(=O)N4CCN(c5ccccc5)CC4)cc3)oc2C)cc1	3	0	nt	nt	2
Cc1ccc(NC(=O)Cn2c(=O)n(Cc3ccc(F)cc3)c(=O)c3cccnc32)cc1C	-20	-4	nt	nt	1
SMILES	D1 antag	D1 potentiator	TRPV1 potentiator	TRPV1 ag	D1 ag
COc1ccc(CCNC(=S)NC(=O)c2ccc(Br)cc2)cc1OC	-5	1	7	8	2
COC(=O)c1cc2oc(C)cc2n1Cc1ccc(Cl)cc1	2	1	nt	nt	-4
S=C(NCc1ccncc1)Nc1cc(Cl)cc(Cl)c1	-31*	-13	-3	?	15
COc1ccccc1C(C(=O)NC1CCCCC1)N(C(=O)c1csnn1)C1CC1 (stereo unspecified)	-18	nt	0	1	4
CCOC(=O)C1CCCN(S(=O)(=O)c2csc(C(N)=O)c2)C1 (stereo unspecified)	-1	3	nt	nt	3
COc1ccc(NC(=O)Nc2ccc([N+](=O)[O-])cc2)cn1	-52*	-4	-1	6	35*
Cc1ccccc1-n1c(O)c(/C=C/C=Nc2ccccc2)c(=O)[nH]c1=O	-10	5	?	10	41*
Cc1c(OC(C)C(=O)NCCCN2CCCC2=O)ccc2c3c(c(=O)oc12)CCCC3 (stereo unspecified)	4	-2	-9	-3	33*
O=C1CS(=O)(=O)C2(C(=O)N(Cc3ccccc3Cl)c3ccccc32)N1c1ccc(F)cc1 (stereo unspecified)	-21	-7	nt	nt	6
COC(=O)c1cn(NC(=O)c2ccc3c(c2)OCO3)c(=O)c2ccccc12	-4	-2	-8	80*	3
Cc1cccc(NC(=O)c2ccc(N(Cc3ccccc3)S(C)(=O)=O)cc2)c1	0	0	nt	nt	7
COc1ccc(/C=N/NC(=O)CCC(=O)Nc2ccccc2)cc1OC	2	-1	3	-2	1
Cc1nc2ccccc2c(=O)n1NC(=O)C1CCC(C(C)(C)C)CC1 (stereo unspecified)	-8	0	3	82*	3
Cc1ccc(C(=O)c2c[nH]c(C(=O)NCc3cccnc3)c2)cc1	-49*	-10	2	1	3
CCN(CC)Cc1c(O)ccc2c(-c3ccccc3)cc(=O)oc12	-31*	-13	-3	-2	3
CC(C)(C#CC(O)(c1ccccc1)c1ccccc1)N1CCCC1	-71*	-4	13	1	7
CCC1CCCCN1CCCNC(=O)c1ccc2c(c1)N(Cc1cccc(Cl)c1)C(=O)c1ccccc1S2(=O)=O (stereo unspecified)	7	1	nt	nt	13
COCCCNC(=O)c1ccc(Cn2c(=O)c3ccccc3n(Cc3ccc(C)cc3)c2=O)cc1	-13	-2	1	0	0
CC(=O)C1=C(O)C(=O)N(Cc2ccco2)C1c1ccccc1F (stereo unspecified)	2	4	3	-8	7
COCCCNC(=O)CCc1c(C)nc2nc(-c3cc(OC)cc(OC)c3)nn2c1C	-31*	-2	nt	nt	1
CC(C)Oc1ccc(S(=O)(=O)N2CCOCC2)cc1NC(=O)C1COc2ccccc2O1 (stereo unspecified)	-44*	-2	-13	-5	3
CCOc1ccc(NC(=O)CN(C)C(=O)c2ccc(C3SCCS3)cc2)cc1OCC	-45*	-19	0	-3	1
Cn1nnnc1SCCCNCc1cccc(OCc2ccccc2Cl)c1	-19	1	nt	nt	108*
CN1CCN(c2ccc(NC(=O)COc3ccc4ccccc4c3)cc2)CC1	-39*	-3	-11	21	16

Assay outcomes deposited in PubChem by National Center for Advancing Translational Sciences (NCATS).
